Data on one sequence can be found in paper PMC7862700, “An all-to-all approach to the identification of sequence-specific readers for epigenetic DNA modifications on cytosine”.

Holding throughout (test): DAPPL (digital affinity profiling via proximity ligation, sequencing); 10 mM Tris-HCl pH 7.5, 50 mM NaCl, 1 mM DTT, 4% glycerol, room temperature, 30 min; GST-TFs on glutathione beads, 16-mer random dsDNA library, 0.1% formaldehyde crosslink after washing; high values mean tight binding
In test [1] the target is T1, FLI1 (Homo sapiens, UniProt Q01543 1-452).
T1 sequence: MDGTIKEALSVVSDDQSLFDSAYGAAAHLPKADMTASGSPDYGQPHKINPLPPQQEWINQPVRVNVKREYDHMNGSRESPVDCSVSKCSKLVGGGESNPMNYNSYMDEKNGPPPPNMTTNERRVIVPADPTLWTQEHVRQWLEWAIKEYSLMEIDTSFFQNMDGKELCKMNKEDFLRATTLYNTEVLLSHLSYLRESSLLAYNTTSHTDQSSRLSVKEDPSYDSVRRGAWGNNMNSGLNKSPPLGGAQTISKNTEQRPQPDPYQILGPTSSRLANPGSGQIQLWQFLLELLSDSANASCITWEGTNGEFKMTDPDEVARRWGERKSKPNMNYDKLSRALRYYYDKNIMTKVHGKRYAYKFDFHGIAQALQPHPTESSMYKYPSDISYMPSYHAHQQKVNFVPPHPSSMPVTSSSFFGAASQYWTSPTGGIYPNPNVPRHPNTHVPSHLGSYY
Conditions: protein: recombinant; tags: N-terminal GST; dsDNA, one strand shown. The gist of the method:
(§1)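 Pools of DNA-barcoded human transcription factors, expressed in yeast as GST fusions on glutathione beads and combined with a tag-only sample, were incubated with 200 nmole of a 16-mer random double-stranded DNA library. Incubation took 30 min at room temperature in Tris/NaCl/DTT/glycerol buffer and was followed by washing, 0.1% formaldehyde crosslinking, proximity ligation (BsaI/T4 ligase, 1 h, 37 °C), PCR amplification and sequencing on an Illumina NextSeq500. Binding signal is the ratio of a hexamer's read frequency for a factor to its frequency for the tag-only sample.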

Test [2] addresses T2, ELK1 (Homo sapiens, UniProt P19419 1-428).
T2 sequence: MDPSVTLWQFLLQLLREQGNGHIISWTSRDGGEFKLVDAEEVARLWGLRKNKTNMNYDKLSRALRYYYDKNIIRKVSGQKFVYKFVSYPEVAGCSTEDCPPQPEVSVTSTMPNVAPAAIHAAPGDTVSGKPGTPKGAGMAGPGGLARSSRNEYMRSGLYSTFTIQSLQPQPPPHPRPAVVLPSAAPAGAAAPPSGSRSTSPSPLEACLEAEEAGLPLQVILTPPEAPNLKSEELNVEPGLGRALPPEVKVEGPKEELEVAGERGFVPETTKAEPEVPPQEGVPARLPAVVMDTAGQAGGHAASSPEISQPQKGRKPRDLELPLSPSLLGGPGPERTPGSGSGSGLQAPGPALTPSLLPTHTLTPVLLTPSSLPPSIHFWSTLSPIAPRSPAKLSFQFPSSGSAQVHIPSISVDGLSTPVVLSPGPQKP
The conditions noted are these: protein: recombinant; tags: N-terminal GST; dsDNA, one strand shown. A digest of the protocol:
as §1

The target in test [3] is T3, GABPA (Homo sapiens, UniProt Q06546 1-454).
T3 sequence: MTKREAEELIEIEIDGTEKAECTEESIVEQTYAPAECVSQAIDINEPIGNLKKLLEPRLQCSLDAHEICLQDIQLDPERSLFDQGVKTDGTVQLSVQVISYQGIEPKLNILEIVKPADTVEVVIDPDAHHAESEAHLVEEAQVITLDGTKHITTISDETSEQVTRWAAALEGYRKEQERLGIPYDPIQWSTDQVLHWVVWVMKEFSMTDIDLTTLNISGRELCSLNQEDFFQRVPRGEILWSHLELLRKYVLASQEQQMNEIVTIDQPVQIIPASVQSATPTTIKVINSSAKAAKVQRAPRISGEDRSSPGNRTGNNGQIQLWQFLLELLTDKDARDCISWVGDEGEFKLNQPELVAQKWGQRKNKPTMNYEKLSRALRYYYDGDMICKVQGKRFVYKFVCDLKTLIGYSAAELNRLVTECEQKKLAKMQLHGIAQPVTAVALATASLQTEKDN
The conditions noted are these: protein: recombinant; tags: N-terminal GST; dsDNA, one strand shown. The gist of the method:
as §1

Test [4] addresses T4, ERG (Homo sapiens, UniProt P11308 1-479).
T4 sequence: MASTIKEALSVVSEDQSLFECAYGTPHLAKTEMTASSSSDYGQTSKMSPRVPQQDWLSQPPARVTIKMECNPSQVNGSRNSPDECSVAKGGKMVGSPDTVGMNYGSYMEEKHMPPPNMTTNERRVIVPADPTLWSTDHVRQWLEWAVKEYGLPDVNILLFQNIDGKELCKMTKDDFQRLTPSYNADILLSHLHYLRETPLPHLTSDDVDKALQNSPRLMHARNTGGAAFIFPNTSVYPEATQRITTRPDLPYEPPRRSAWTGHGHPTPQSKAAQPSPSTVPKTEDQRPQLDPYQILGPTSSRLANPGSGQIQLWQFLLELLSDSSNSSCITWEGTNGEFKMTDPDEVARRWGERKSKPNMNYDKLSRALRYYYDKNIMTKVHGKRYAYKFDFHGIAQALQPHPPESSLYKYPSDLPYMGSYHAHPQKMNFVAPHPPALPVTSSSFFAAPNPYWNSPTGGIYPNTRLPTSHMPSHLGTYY
Conditions: protein: recombinant; tags: N-terminal GST; dsDNA, one strand shown. The gist of the method:
as §1

Test [5] addresses ELF1 (Homo sapiens, UniProt P32519 1-619). The conditions noted are these: protein: recombinant; tags: N-terminal GST; dsDNA, one strand shown. A digest of the protocol:
as §1

The target of test [6] is T5, EHF (Homo sapiens, UniProt Q9NZC4 1-300).
T5 sequence: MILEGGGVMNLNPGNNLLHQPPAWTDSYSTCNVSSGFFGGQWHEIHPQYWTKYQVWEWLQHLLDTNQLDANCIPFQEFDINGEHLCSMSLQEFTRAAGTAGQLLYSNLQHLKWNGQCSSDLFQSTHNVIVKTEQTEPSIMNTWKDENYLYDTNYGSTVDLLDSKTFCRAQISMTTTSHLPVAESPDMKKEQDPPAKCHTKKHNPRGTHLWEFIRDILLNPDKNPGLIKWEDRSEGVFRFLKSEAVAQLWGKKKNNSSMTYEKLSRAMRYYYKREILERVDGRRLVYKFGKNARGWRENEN
Conditions: protein: recombinant; tags: N-terminal GST; dsDNA, one strand shown. A digest of the protocol:
as §1

Test [7] deals with SPI1 (Homo sapiens, UniProt P17947 1-270). Conditions: protein: recombinant; tags: N-terminal GST; dsDNA, one strand shown. A digest of the protocol: as §1
The target in test [8] is T6, ELK3 (Homo sapiens, UniProt P41970 1-407).
T6 sequence: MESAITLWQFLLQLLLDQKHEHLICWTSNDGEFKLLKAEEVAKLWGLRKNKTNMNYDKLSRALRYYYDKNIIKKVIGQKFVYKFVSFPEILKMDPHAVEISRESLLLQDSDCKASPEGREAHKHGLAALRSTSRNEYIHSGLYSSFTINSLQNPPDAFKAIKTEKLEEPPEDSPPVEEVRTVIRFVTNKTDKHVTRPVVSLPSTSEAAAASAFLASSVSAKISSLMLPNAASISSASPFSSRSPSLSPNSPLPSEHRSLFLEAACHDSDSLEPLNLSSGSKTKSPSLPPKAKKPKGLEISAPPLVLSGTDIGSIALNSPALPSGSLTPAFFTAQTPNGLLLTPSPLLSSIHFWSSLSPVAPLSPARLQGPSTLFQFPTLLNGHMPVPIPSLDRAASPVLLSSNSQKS
The conditions noted are these: protein: recombinant; tags: N-terminal GST; dsDNA, one strand shown. The gist of the method:
as §1

Test [9] has as its target T7, FEV (Homo sapiens, UniProt Q99581 1-238).
T7 sequence: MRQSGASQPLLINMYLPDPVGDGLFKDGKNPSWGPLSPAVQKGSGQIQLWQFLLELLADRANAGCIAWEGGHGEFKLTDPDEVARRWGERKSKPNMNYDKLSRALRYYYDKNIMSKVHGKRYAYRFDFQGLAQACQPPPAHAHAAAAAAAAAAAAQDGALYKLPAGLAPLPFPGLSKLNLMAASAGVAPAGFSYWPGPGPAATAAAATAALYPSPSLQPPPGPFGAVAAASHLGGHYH
Conditions: protein: recombinant; tags: N-terminal GST; dsDNA, one strand shown. A digest of the protocol:
as §1

Test [10] deals with ETV5 (Homo sapiens, UniProt P41161 1-510). The conditions noted are these: protein: recombinant; tags: N-terminal GST; dsDNA, one strand shown. The gist of the method: as §1
In test [11] the target is HSF1 (Homo sapiens, UniProt Q00613 1-529). The conditions noted are these: protein: recombinant; tags: N-terminal GST; chain copies: 3; dsDNA, one strand shown. The gist of the method:
as §1

Test [12] addresses T8, SPIC (Homo sapiens, UniProt Q8N5J4 1-248).
T8 sequence: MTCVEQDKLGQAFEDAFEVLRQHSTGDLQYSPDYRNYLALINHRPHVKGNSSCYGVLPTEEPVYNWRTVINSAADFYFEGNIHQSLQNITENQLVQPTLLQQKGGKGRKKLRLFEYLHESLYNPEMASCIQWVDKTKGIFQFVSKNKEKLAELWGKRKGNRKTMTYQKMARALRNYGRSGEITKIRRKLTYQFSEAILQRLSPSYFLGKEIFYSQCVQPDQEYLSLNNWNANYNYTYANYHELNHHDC
Conditions: protein: recombinant; tags: N-terminal GST; dsDNA, one strand shown. A digest of the protocol:
as §1

The target in test [13] is ELF4 (Homo sapiens, UniProt Q99607 1-663). The conditions noted are these: protein: recombinant; tags: N-terminal GST; dsDNA, one strand shown. The gist of the method:
as §1

For test [14], the target named is T9, ELK4 (Homo sapiens, UniProt P28324-2 1-405).
T9 sequence: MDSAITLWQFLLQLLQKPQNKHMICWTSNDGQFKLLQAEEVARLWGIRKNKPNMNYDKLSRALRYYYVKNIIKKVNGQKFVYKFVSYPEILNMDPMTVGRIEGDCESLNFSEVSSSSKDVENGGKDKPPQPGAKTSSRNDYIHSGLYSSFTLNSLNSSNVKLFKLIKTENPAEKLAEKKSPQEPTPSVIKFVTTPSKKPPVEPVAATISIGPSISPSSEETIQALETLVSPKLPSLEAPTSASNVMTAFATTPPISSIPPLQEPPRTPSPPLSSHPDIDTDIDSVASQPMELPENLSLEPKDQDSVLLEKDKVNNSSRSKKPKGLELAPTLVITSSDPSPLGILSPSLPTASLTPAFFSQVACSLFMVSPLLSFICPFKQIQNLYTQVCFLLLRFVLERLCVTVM
The conditions noted are these: protein: recombinant; tags: N-terminal GST; dsDNA, one strand shown. A digest of the protocol: as §1

The target of test [15] is T10, ETV2 (Homo sapiens, UniProt O00321 1-342).
T10 sequence: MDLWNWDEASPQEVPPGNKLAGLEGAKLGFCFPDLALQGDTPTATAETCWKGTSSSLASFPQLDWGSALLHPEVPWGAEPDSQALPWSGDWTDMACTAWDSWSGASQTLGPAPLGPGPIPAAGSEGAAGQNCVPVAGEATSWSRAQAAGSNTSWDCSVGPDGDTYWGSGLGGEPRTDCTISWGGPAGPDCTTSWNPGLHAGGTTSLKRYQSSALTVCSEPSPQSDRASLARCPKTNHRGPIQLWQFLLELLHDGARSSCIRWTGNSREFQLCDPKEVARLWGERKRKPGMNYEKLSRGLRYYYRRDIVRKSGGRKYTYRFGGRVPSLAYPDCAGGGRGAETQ
The conditions noted are these: protein: recombinant; tags: N-terminal GST; dsDNA, one strand shown. The gist of the method: as §1

Test [16] has as its target T11, ELF3 (Homo sapiens, UniProt P78545 1-371).
T11 sequence: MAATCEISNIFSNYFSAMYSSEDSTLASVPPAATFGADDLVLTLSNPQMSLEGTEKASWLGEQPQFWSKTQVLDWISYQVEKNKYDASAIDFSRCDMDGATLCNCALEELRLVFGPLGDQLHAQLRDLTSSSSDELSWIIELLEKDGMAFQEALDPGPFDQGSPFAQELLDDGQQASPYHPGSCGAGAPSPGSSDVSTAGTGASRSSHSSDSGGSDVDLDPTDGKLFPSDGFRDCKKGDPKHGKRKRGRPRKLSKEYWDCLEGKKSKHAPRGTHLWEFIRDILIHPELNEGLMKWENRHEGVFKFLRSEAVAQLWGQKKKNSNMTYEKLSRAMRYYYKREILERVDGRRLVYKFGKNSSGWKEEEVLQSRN
The conditions noted are these: protein: recombinant; tags: N-terminal GST; dsDNA, one strand shown. The gist of the method:
as §1

For test [17], the target named is CRX (Homo sapiens, UniProt O43186 1-299). Conditions: protein: recombinant; tags: N-terminal GST; dsDNA, one strand shown. The gist of the method:
as §1

For test [18], the target named is ETV1 (Homo sapiens, UniProt P50549 1-477). The conditions noted are these: protein: recombinant; tags: N-terminal GST; dsDNA, one strand shown. A digest of the protocol:
as §1

CRX, sequence (O43186 whole entry): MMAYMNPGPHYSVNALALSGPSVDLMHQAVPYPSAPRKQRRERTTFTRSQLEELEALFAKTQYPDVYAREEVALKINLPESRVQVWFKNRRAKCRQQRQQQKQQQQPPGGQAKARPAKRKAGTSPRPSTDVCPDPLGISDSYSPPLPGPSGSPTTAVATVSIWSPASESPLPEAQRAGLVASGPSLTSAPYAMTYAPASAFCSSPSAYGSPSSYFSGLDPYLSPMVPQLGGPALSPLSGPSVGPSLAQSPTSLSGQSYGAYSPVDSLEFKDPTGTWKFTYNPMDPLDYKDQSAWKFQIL
ELF1, sequence (P32519 whole entry): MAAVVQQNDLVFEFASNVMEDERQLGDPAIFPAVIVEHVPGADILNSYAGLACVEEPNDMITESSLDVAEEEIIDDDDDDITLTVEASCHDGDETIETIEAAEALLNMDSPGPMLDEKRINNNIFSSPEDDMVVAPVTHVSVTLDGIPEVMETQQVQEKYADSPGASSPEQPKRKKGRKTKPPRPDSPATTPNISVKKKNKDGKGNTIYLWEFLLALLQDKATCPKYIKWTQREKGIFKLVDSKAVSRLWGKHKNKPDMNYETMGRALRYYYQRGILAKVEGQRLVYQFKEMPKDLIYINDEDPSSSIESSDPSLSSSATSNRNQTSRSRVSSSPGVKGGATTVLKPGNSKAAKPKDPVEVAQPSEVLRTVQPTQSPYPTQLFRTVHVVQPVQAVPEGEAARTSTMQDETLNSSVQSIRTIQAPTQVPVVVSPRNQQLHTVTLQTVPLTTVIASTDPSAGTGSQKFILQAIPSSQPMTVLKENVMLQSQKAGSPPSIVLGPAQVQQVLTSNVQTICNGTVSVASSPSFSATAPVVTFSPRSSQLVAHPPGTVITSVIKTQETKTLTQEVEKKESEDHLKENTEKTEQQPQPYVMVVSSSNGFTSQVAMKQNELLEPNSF
ETV5, sequence (P41161 whole entry): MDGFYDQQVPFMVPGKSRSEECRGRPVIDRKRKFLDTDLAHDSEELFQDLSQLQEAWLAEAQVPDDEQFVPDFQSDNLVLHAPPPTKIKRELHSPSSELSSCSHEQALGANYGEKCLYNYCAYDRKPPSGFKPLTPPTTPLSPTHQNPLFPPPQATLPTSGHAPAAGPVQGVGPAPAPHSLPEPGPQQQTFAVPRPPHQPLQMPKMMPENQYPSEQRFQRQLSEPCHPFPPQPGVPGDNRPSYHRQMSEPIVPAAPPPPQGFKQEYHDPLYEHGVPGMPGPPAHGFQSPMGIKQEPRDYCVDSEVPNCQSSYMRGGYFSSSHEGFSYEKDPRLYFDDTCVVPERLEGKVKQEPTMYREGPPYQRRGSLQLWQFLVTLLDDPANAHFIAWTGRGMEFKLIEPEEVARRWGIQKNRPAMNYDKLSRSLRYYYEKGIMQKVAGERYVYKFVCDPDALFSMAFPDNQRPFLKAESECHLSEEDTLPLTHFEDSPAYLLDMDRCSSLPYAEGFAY
HSF1, sequence (Q00613 whole entry): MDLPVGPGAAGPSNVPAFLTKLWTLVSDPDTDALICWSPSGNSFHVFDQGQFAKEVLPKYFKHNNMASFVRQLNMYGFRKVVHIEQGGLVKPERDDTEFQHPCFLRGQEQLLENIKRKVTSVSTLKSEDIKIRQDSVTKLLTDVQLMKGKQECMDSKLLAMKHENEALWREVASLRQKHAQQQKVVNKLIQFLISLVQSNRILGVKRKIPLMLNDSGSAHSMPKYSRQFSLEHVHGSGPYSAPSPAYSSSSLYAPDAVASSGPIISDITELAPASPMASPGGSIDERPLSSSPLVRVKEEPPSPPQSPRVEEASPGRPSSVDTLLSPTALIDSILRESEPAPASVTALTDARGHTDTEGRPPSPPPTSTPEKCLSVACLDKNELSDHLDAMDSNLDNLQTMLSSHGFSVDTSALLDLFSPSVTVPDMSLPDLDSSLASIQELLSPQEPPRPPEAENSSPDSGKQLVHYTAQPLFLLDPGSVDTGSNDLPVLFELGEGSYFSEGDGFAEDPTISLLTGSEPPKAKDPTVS
ELF4, sequence (Q99607 whole entry): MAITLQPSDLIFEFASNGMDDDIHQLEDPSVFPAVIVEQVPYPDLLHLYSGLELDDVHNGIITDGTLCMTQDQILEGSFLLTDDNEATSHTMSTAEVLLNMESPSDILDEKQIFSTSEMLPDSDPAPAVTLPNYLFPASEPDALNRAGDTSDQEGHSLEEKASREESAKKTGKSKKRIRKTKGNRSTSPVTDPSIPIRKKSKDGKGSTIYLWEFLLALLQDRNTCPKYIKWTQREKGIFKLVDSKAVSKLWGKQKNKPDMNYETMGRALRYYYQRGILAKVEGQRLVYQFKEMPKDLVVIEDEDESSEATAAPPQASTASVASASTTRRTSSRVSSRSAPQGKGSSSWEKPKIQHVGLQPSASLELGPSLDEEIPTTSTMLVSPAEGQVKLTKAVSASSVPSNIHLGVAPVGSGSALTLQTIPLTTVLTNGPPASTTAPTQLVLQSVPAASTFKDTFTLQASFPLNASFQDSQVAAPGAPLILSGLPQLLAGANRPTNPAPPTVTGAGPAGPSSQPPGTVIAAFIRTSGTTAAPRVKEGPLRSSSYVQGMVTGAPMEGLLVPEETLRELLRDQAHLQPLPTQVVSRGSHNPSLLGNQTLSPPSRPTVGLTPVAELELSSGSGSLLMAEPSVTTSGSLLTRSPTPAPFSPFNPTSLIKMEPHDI
ETV1, sequence (P50549 whole entry): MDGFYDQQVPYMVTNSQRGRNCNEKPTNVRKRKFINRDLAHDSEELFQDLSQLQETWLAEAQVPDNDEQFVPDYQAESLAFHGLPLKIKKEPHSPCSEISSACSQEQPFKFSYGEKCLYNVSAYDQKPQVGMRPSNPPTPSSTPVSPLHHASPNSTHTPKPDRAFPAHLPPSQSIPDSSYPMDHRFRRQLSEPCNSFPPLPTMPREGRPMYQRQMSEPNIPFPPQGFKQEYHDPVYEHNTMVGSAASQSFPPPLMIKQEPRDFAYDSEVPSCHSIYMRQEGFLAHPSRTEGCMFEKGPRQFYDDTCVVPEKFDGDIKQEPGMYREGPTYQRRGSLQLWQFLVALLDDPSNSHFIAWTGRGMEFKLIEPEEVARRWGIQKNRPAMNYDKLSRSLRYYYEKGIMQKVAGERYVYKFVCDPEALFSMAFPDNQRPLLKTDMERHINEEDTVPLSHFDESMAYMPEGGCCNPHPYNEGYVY

Turning to ACGTAA, the binding signal in test [1] was 1.07 fold enrichment (6-mer frequency, TF over GST control); in test [2], 1.2 fold enrichment (6-mer frequency, TF over GST control); in test [3], 1.17 fold enrichment (6-mer frequency, TF over GST control); in test [4], 1.03 fold enrichment (6-mer frequency, TF over GST control); in [5], 1.07 fold enrichment (6-mer frequency, TF over GST control); in test [6], 1.04 fold enrichment (6-mer frequency, TF over GST control). Besides, the binding signal in test [7] was 1.05 fold enrichment (6-mer frequency, TF over GST control); in [8] it was 1.15 fold enrichment (6-mer frequency, TF over GST control); in test [9] it was 1.07 fold enrichment (6-mer frequency, TF over GST control); in test [10], 1.16 fold enrichment (6-mer frequency, TF over GST control); in test [11] it was 1.17 fold enrichment (6-mer frequency, TF over GST control); in test [12], 1.12 fold enrichment (6-mer frequency, TF over GST control). Further, the binding signal in test [13] is 1.14 fold enrichment (6-mer frequency, TF over GST control); in test [14], 1.12 fold enrichment (6-mer frequency, TF over GST control); in test [15], 1.12 fold enrichment (6-mer frequency, TF over GST control); in test [16], 1.07 fold enrichment (6-mer frequency, TF over GST control); in test [17], 1.27 fold enrichment (6-mer frequency, TF over GST control); in test [18] it was 1.12 fold enrichment (6-mer frequency, TF over GST control).
